Compound activity from PubChem.
The sample as a whole holds a higher share of hits than the screen did.
nsP2pro inh – Primary qHTS for inhibitors of NSP2Pro chikungunya virus (CHIKV); Polyprotein P1234 (Chikungunya virus (strain S27-African prototype)), Q8JUX6; FRET peptide cleavage, nsP2pro, fluorescence 1 h; Potency, µM (highest dose often 24.9 µM), hits mostly inhibitors; 1.1% of 31,000 active; AID 1964107, 2024; further: nearly all actives have a fitted effect of over 60% in size
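FRET cleavage of 2.5 uM peptide 2 by 150 nM CHIKV protease domain at pH 8.0 (Tris, Tween 20). Compounds at 7 concentrations (up to 25 uM) preincubated 15 min. Fluorescence read after 1 h at room temperature.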
CHIKV nsP2 cell – Secondary cell base assay for inhibitors of NSP2Pro Chikungunya virus (CHIKV). shares compounds with nsP2pro inh. cell-based CHIKV nsP2 protease reporter assay. Potency, µM (series often up to 51.1 µM), most hits filed as inhibitors. 10% of 450 active. AID 1964100, 2024; further: nearly all actives have a fitted effect of over 70% in size
CHIKV NSP2 FL – Selectivity profile for inhibitors of NSP2Pro chikungunya virus (CHIKV): Full length NSP2 enzyme counterscreen (CHIKV-NSP2); 39% of 410 active; Full-length CHIKV NSP2 protease enzymatic counterscreen; shares compounds with nsP2pro inh; AID 1964101, 2024; Potency, µM (highest dose often 50.7 µM), hits mostly inhibitors; further: nearly all actives have a fitted effect of over 65% in size
Furin counterscr – Selectivity profile for inhibitors of NSP2Pro chikungunya virus (CHIKV): Human furin counterscreen | shares compounds with nsP2pro inh | Recombinant human furin enzymatic counterscreen, fluorogenic substrate | Potency, µM (titrated, usually from 50.6 µM), usual class: inhibitors | 6% of 410 active
Target sequence (P09958 whole entry, looked up): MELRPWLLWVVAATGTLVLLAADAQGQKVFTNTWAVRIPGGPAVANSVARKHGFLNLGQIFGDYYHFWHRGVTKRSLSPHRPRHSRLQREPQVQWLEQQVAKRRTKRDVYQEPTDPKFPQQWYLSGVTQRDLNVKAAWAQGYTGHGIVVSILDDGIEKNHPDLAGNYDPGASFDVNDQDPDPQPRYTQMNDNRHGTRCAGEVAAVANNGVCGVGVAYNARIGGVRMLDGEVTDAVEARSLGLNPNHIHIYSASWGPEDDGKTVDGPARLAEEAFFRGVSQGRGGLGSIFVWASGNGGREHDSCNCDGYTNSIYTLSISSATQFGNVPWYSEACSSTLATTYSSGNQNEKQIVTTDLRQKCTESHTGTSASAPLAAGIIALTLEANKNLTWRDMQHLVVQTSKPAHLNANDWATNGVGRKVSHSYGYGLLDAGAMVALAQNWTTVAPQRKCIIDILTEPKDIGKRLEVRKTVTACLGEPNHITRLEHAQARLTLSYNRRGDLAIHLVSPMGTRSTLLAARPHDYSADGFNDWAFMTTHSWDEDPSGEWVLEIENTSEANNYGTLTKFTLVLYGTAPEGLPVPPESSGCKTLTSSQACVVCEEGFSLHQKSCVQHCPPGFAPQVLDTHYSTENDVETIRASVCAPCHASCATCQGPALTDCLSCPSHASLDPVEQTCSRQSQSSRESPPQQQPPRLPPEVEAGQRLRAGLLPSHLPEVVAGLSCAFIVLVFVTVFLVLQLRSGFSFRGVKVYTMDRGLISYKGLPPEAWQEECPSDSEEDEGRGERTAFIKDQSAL
NS23 peptide cs – Selectivity profile for inhibitors of NSP2Pro chikungunya virus (CHIKV): Endogenous NS2/3 peptide Counterscreen; 34% of 410 active; shares compounds with nsP2pro inh; Purified CHIKV nsP2 protease, endogenous NS2/3 peptide cleavage; Potency, µM (series often up to 51 µM), usual class: inhibitors; further: nearly all actives have a fitted effect of over 55% in size
Papain counter – Selectivity profile for inhibitors of NSP2Pro chikungunya virus (CHIKV): Papain Counterscreen | shares compounds with nsP2pro inh | purified papain protease activity, enzymatic inhibition | Potency, µM (highest dose often 51 µM), hits mostly inhibitors | 5% of 410 active | AID 1964104, 2024
nsP2pro confirm – Confirmatory qHTS for inhibitors of NSP2Pro chikungunya virus (CHIKV). shares compounds with nsP2pro inh. CHIKV nsP2 protease enzymatic activity, qHTS. Potency, µM (highest dose often 25.5 µM), most hits filed as inhibitors. 43% of 410 active. AID 1964105, 2024; further: nearly all actives have a fitted effect of over 75% in size
HCV NS3 counter – Selectivity profile for inhibitors of NSP2Pro chikungunya virus (CHIKV): NS34A-HCV Counterscreen | shares compounds with nsP2pro inh | HCV NS3/4A protease biochemical counterscreen | Potency, µM (titrated, usually from 50.9 µM), most hits filed as inhibitors | 20% of 410 active; further: nearly all actives have a fitted effect of over 55% in size
Of the large screens only hits and unclear results are named; the others gave an inactive call (follow-up assays come after a bar, where shown). The call rests on the fitted dose curve.

O=C(O)C1NCc2[nH]cnc2C1c1ccccc1 (stereo not drawn)	none
C=CC(C)(C)c1[nH]c2ccccc2c1C1=C(O)C(=O)C(c2c[nH]c3c(CC=C(C)C)cccc23)=C(O)C1=O	nsP2pro inh inconclusive | CHIKV nsP2 cell inactive | CHIKV NSP2 FL inactive | Furin counterscr inactive | NS23 peptide cs inactive | Papain counter 2.6µM | nsP2pro confirm inactive | HCV NS3 counter 4.1µM
CC(=O)N1CC2(CCCN(C3CCCCC3)C2)Cc2ccccc21 (stereo not drawn)	none
Cn1cc(C(=O)N2CCc3[nH]cnc3C2C2CCN(C(=O)C3CCOCC3)CC2)cn1 (stereo not drawn)	nsP2pro inh inconclusive | CHIKV nsP2 cell inactive | CHIKV NSP2 FL 6.5µM | Furin counterscr inactive | NS23 peptide cs inconclusive | Papain counter inactive | nsP2pro confirm inconclusive | HCV NS3 counter 9.2µM
CN1CCN(c2nc3c(c(=O)[nH]2)CCN(Cc2cccnc2)CC3)CC1	none
Cc1ccccc1CN1CCc2nc(N3CCN(c4ncccn4)CC3)ncc2C1	none
COc1ccc2nc(-c3ccc(Cl)cc3)sc2c1	none
N#CN1CCC[C@@H](n2nc(-c3ccc(Oc4ccc(F)cc4F)cc3)c(C(N)=O)c2N)C1	nsP2pro inh inconclusive | CHIKV nsP2 cell inactive | CHIKV NSP2 FL 18.3µM | Furin counterscr inactive | NS23 peptide cs inconclusive | Papain counter inconclusive | nsP2pro confirm 7.11µM | HCV NS3 counter inactive
COc1cc(CCN)ccc1O	nsP2pro inh inconclusive | CHIKV nsP2 cell inactive | CHIKV NSP2 FL inactive | Furin counterscr inactive | NS23 peptide cs inactive | Papain counter inactive | nsP2pro confirm inactive | HCV NS3 counter inactive
Cc1cc(OCC(O)CN2CCN(c3cccc(Cl)c3)CC2)ccc1Cl (stereo not drawn)	nsP2pro inh 11µM
COc1cc2c(cc1-c1ccc(CO)cc1)NC(=O)C21CCN(C)CC1	none
O=C(NC1CCN(c2cc(-c3cccs3)[nH]n2)C1)c1cccnc1 (stereo not drawn)	none
CCC(=O)OC1(C(=O)CCl)C(C)CC2C3CC(F)C4=CC(=O)C=CC4(C)C3(F)C(O)CC21C (stereo not drawn)	none
CCC(CN)CC(C)CNCC(O)CNCC(CC)CC(CC)CN (stereo not drawn)	none
O=[N+]([O-])c1ccc(CNc2ccc([S+](=O)([O-])Nc3nccs3)cc2)c(O)c1	none
O=C(COc1ccccc1)N1CCC(OCc2ccccc2)C1 (stereo not drawn)	none
COc1cc(O)c(C(CC(=O)N2CCC(Cc3ccccc3)CC2)c2ccc(C)cc2)c(OC)c1 (stereo not drawn)	none
CC[C@@H]1[C@@H]2CN(C(=O)[C@H](C(C)(C)C)NC(=O)O[C@@H]3C[C@H]3CCCCC(F)(F)c3nc4ccc(OC)cc4nc3O2)[C@@H]1C(=O)N[C@]1(C(=O)NS(=O)(=O)C2(C)CC2)C[C@H]1C(F)F	none
COC(=O)N(C)Cc1cccc(N2CCN(C(c3ccccc3)c3ccccc3)CC2)c1	none
COCCn1c(C)cnc1CCNC(=O)NCC(C)C	none
Cc1cc(C)nc(NC(=S)N2CCN(c3ncnc4sccc34)CC2)c1	none
CC(C)c1nn2c(=O)cc(COC(=O)Cc3ccccc3)nc2s1	none
C[C@@H]1C[C@@H](O)[C@@]23CO[C@]2(CO)CCC[C@@H]3[C@@]12C[C@@H](c1ccoc1)OC2=O	nsP2pro inh inconclusive | CHIKV nsP2 cell inactive | CHIKV NSP2 FL inactive | Furin counterscr inactive | NS23 peptide cs inactive | Papain counter inactive | nsP2pro confirm inactive | HCV NS3 counter inactive
C=CCNC1=C2C[C@@H](C)C[C@H](OC)[C@H](O)[C@@H](C)/C=C(\C)[C@H](OC(N)=O)[C@@H](OC)/C=C\C=C(/C)C(=O)NC(=CC1=O)C2=O	none
O=C(C1CCOCC1)N1CCC(c2nc(C3CCOCC3)no2)CC1	none
Cc1nc(C(C)N(C)c2ncnc3ccc(-c4ccc5c(c4)OCO5)cc23)cs1 (stereo not drawn)	none
Nc1ncnc2c1ncn2C1O[C@H](COP(=O)(O)OP(=O)(O)OP(=O)(O)O)[C@@H](O)[C@H]1O (stereo partly drawn)	none
COc1ccccc1NCc1cccn1-c1nnc(N2CCCCCC2)s1	none
Cc1ccc(S(=O)(=O)Nc2ccc(F)cc2C(=O)Nc2nc(-c3ccccc3)cs2)cc1	none
CCOC(=O)C(Cc1ccccc1)NC(=O)Cn1nnc(-c2ccc(C)cc2)n1 (stereo not drawn)	none
Cc1ccc(CNC(=O)c2nc(SCc3ccccc3F)ncc2Cl)cc1	nsP2pro inh 11µM | CHIKV nsP2 cell inactive | CHIKV NSP2 FL inactive | Furin counterscr inactive | NS23 peptide cs inactive | Papain counter inactive | nsP2pro confirm inactive | HCV NS3 counter inactive
O=C(c1cccc(C(F)(F)F)c1)N1CC(CO)C2(CCNCC2)C1 (stereo not drawn)	none
O=C(Nc1cccs1)NC1CCN(c2ccc(C(F)(F)F)cn2)C1 (stereo not drawn)	nsP2pro inh inconclusive | CHIKV nsP2 cell inconclusive | CHIKV NSP2 FL inconclusive | Furin counterscr inactive | NS23 peptide cs inconclusive | Papain counter inactive | nsP2pro confirm inconclusive | HCV NS3 counter inactive
CCC(CC)O[C@@H]1C=C(C(=O)O)C[C@H](N)[C@H]1NC(C)=O	none
O=C(Cc1cccn1-c1ccc(F)cc1)N1CCCCC1	none
COC(=O)N1CCCCC1C(=O)N1CCC2(CC1)c1nc[nH]c1CCN2C (stereo not drawn)	none
CS(=O)(=O)c1ccc(CN2CCC(C(O)c3ccccn3)CC2)cc1 (stereo not drawn)	nsP2pro inh 11µM
COc1cccc(CNc2ccc(S(=O)(=O)Nc3cccnc3)cc2)c1O	none
